# PubChem BioAssay AID1508601 (ICCB-Longwood Screening Facility, Harvard Medical School, 2020)
# Values joined by “and” are separate entries in the source; they are usually repeats but may differ in a detail not shown here. Identical values can stand only once. Screen size: about 5,700 compounds; about 85 (1%) were called active. Cut-off read from the data, not from the text of the source: active = p53-positive nuclei above about 36% (passing the limit was not always enough); inactive = the rest. Many of the other results were omitted from the sample, so actives are more common in it than they were.
# Tests used:
# [1] = p53 stabilisation in HPV-positive human cells, imaging, p53-positive nuclei imaging, 24 h, 48 h (AID 1508601); settings: 24/48 h
# [2] = target: Cellular tumor antigen p53 (Homo sapiens) (UniProt P04637); experiment: as above; settings: 24/48 h, stronger effect = higher value
# Sequence of Cellular tumor antigen p53 (Homo sapiens) (P04637 whole entry, looked up): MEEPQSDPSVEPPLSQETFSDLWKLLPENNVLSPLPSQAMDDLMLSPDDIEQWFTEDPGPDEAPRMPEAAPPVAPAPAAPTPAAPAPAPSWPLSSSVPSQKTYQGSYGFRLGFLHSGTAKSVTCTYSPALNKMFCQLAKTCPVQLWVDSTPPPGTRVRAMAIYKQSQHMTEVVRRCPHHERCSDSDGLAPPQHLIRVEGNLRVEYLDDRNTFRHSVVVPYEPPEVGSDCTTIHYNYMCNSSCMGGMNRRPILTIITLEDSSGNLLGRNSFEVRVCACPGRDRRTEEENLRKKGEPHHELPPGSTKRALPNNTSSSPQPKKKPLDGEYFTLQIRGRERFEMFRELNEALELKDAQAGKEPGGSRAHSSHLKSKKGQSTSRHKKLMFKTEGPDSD
# [3] = measured here: cell number at 24 h, Library stock concentration: 10 mM
# [4] = measured here: cell number at 48 h, Library stock concentration: 10 mM
# [5] = Library stock concentration: 10 mM
# [6] = measured here: p53 positive nuclei at 24 h, Library stock concentration: 10 mM
# [7] = measured here: cell number at 24 h, concentration not given here
# [8] = measured here: cell number at 48 h, concentration not given here
# [9] = measured here: p53 positive nuclei at 24 h, concentration not given here
# [10] = measured here: cell number at 24 h, Library stock concentration: 3.33 mM
# [11] = measured here: cell number at 48 h, Library stock concentration: 3.33 mM
# [12] = Library stock concentration: 3.33 mM
# [13] = measured here: p53 positive nuclei at 24 h, Library stock concentration: 3.33 mM
# [14] = measured here: cell number at 24 h, Library stock concentration: 80 uM
# [15] = measured here: cell number at 24 h, Library stock concentration: 400 uM
# [16] = measured here: cell number at 24 h, Library stock concentration: 2 mM
# [17] = measured here: cell number at 48 h, Library stock concentration: 80 uM
# [18] = measured here: cell number at 48 h, Library stock concentration: 400 uM
# [19] = measured here: cell number at 48 h, Library stock concentration: 2 mM
# [20] = Library stock concentration: 80 uM
# [21] = Library stock concentration: 400 uM
# [22] = Library stock concentration: 2 mM
# [23] = measured here: p53 positive nuclei at 24 h, Library stock concentration: 80 uM
# [24] = measured here: p53 positive nuclei at 24 h, Library stock concentration: 400 uM
# [25] = measured here: p53 positive nuclei at 24 h, Library stock concentration: 2 mM
smiles,measurement,setting,value
NC(=O)c1ncn(C2OC(CO)C(O)C2O)c1O (centres undefined),"nuclei count, normalised","[1]; measured here: cell number at 24 h, Library stock concentration: 500 nM",107%
same,"nuclei count, normalised","[1]; measured here: cell number at 24 h, Library stock concentration: 1.5 uM",106%
same,"nuclei count, normalised","[1]; measured here: cell number at 24 h, Library stock concentration: 4.6 uM",114%
same,"nuclei count, normalised","[1]; measured here: cell number at 24 h, Library stock concentration: 13.7 uM",113%
same,"nuclei count, normalised","[1]; measured here: cell number at 24 h, Library stock concentration: 41 uM",103%
same,"nuclei count, normalised","[1]; measured here: cell number at 24 h, Library stock concentration: 123 uM",107%
same,"nuclei count, normalised","[1]; measured here: cell number at 24 h, Library stock concentration: 370 uM",112%
same,"nuclei count, normalised","[1]; measured here: cell number at 24 h, Library stock concentration: 1.111 mM",97.9%
same,"nuclei count, normalised","[1]; measured here: cell number at 24 h, Library stock concentration: 3.333 mM",106%
same,"nuclei count, normalised",[1]; [3],104%
same,"nuclei count, normalised","[1]; measured here: cell number at 48 h, Library stock concentration: 500 nM",106%
same,"nuclei count, normalised","[1]; measured here: cell number at 48 h, Library stock concentration: 1.5 uM",107%
same,"nuclei count, normalised","[1]; measured here: cell number at 48 h, Library stock concentration: 4.6 uM",110%
same,"nuclei count, normalised","[1]; measured here: cell number at 48 h, Library stock concentration: 13.7 uM",108%
same,"nuclei count, normalised","[1]; measured here: cell number at 48 h, Library stock concentration: 41 uM",107%
same,"nuclei count, normalised","[1]; measured here: cell number at 48 h, Library stock concentration: 123 uM",107%
same,"nuclei count, normalised","[1]; measured here: cell number at 48 h, Library stock concentration: 370 uM",113%
same,"nuclei count, normalised","[1]; measured here: cell number at 48 h, Library stock concentration: 1.111 mM",105%
same,"nuclei count, normalised","[1]; measured here: cell number at 48 h, Library stock concentration: 3.333 mM",108%
same,"nuclei count, normalised",[1]; [4],102%
same,"p53-positive nuclei, normalised",[2]; Library stock concentration: 500 nM,-0.204% (inactive)
same,"p53-positive nuclei, normalised",[2]; Library stock concentration: 1.5 uM,-0.0465% (inactive)
same,"p53-positive nuclei, normalised",[2]; Library stock concentration: 4.6 uM,0.0159% (inactive)
same,"p53-positive nuclei, normalised",[2]; Library stock concentration: 13.7 uM,-0.0544% (inactive)
same,"p53-positive nuclei, normalised",[2]; Library stock concentration: 41 uM,-0.167% (inactive)
same,"p53-positive nuclei, normalised",[2]; Library stock concentration: 123 uM,-0.128% (inactive)
same,"p53-positive nuclei, normalised",[2]; Library stock concentration: 370 uM,-0.0645% (inactive)
same,"p53-positive nuclei, normalised",[2]; Library stock concentration: 1.111 mM,-0.129% (inactive)
same,"p53-positive nuclei, normalised",[2]; Library stock concentration: 3.333 mM,-0.208% (inactive)
same,"p53-positive nuclei, normalised",[2]; [5],-0.16% (inactive)
same,"p53-positive nuclei, normalised","[2]; measured here: p53 positive nuclei at 24 h, Library stock concentration: 500 nM",-0.239%
same,"p53-positive nuclei, normalised","[2]; measured here: p53 positive nuclei at 24 h, Library stock concentration: 1.5 uM",-0.0183%
same,"p53-positive nuclei, normalised","[2]; measured here: p53 positive nuclei at 24 h, Library stock concentration: 4.6 uM",-0.139%
same,"p53-positive nuclei, normalised","[2]; measured here: p53 positive nuclei at 24 h, Library stock concentration: 13.7 uM",-0.19%
same,"p53-positive nuclei, normalised","[2]; measured here: p53 positive nuclei at 24 h, Library stock concentration: 41 uM",-0.128%
same,"p53-positive nuclei, normalised","[2]; measured here: p53 positive nuclei at 24 h, Library stock concentration: 123 uM",0.0805%
same,"p53-positive nuclei, normalised","[2]; measured here: p53 positive nuclei at 24 h, Library stock concentration: 370 uM",-0.0891%
same,"p53-positive nuclei, normalised","[2]; measured here: p53 positive nuclei at 24 h, Library stock concentration: 1.111 mM",-0.183%
same,"p53-positive nuclei, normalised","[2]; measured here: p53 positive nuclei at 24 h, Library stock concentration: 3.333 mM",-0.128%
same,"p53-positive nuclei, normalised",[2]; [6],-0.0747%
O=C(c1cn2cccnc2n1)N1CCCC(Cn2cc(C3CCCC3)nn2)C1 (centres undefined),"nuclei count, normalised",[1]; [7],84.5%
same,"nuclei count, normalised",[1]; [8],92.1%
same,"p53-positive nuclei, normalised",[2]; concentration not given here,-0.0576% (inactive)
same,"p53-positive nuclei, normalised",[2]; [9],-0.142%
C#C[C@]1(O)CCC2C3CCc4cc(O)ccc4C3CC[C@@]21C (some centres undefined),"nuclei count, normalised",[1]; [7],85.4%
same,"nuclei count, normalised",[1]; [8],37.7%
same,"p53-positive nuclei, normalised",[2]; concentration not given here,83% (active)
same,"p53-positive nuclei, normalised",[2]; [9],8.99%
C#C[C@@]1(O)CC[C@H]2[C@@H]3CCc4cc(O)ccc4[C@@H]3CC[C@@]21C,"nuclei count, normalised",[1]; [10],80.8%
same,"nuclei count, normalised",[1]; [11],66.7%
same,"p53-positive nuclei, normalised",[2]; [12],15.7% (inactive)
same,"p53-positive nuclei, normalised",[2]; [13],2.17%
C#C[C@]1(O)CC[C@@H]2[C@@H]3CCc4cc(O)ccc4[C@@H]3CC[C@@]21C,"nuclei count, normalised",[1]; [14],97.1%
same,"nuclei count, normalised",[1]; [15],108%
same,"nuclei count, normalised",[1]; [16],101%
same,"nuclei count, normalised",[1]; [3],72.9%
same,"nuclei count, normalised",[1]; [17],108%
same,"nuclei count, normalised",[1]; [18],108%
same,"nuclei count, normalised",[1]; [19],102%
same,"nuclei count, normalised",[1]; [4],30.5%
same,"p53-positive nuclei, normalised",[2]; [20],0.0565% (inactive)
same,"p53-positive nuclei, normalised",[2]; [21],0.0172% (inactive)
same,"p53-positive nuclei, normalised",[2]; [22],0.0704% (inactive)
same,"p53-positive nuclei, normalised",[2]; [5],76.1% (inactive)
same,"p53-positive nuclei, normalised",[2]; [23],-0.0527%
same,"p53-positive nuclei, normalised",[2]; [24],0.068%
same,"p53-positive nuclei, normalised",[2]; [25],0.0711%
same,"p53-positive nuclei, normalised",[2]; [6],6.02%
C#CCOc1ccc2c(c1)c(-c1ccc(C(C)C)cc1)nc(=O)n2C(C)C,"nuclei count, normalised","[1]; measured here: cell number at 24 h, Library stock concentration: 46 uM",104%
same,"nuclei count, normalised","[1]; measured here: cell number at 24 h, Library stock concentration: 278 uM",110%
same,"nuclei count, normalised","[1]; measured here: cell number at 24 h, Library stock concentration: 1.67 mM",104%
same,"nuclei count, normalised",[1]; [3],112%
same,"nuclei count, normalised","[1]; measured here: cell number at 48 h, Library stock concentration: 46 uM",101%
same,"nuclei count, normalised","[1]; measured here: cell number at 48 h, Library stock concentration: 278 uM",101%
same,"nuclei count, normalised","[1]; measured here: cell number at 48 h, Library stock concentration: 1.67 mM",97.6%
same,"nuclei count, normalised",[1]; [4],101%
same,"p53-positive nuclei, normalised",[2]; Library stock concentration: 46 uM,-0.166% (inactive)
same,"p53-positive nuclei, normalised",[2]; Library stock concentration: 278 uM,0.0283% (inactive)
same,"p53-positive nuclei, normalised",[2]; Library stock concentration: 1.67 mM,0.0841% (inactive)
same,"p53-positive nuclei, normalised",[2]; [5],-0.00718% (inactive)
same,"p53-positive nuclei, normalised","[2]; measured here: p53 positive nuclei at 24 h, Library stock concentration: 46 uM",-0.153%
same,"p53-positive nuclei, normalised","[2]; measured here: p53 positive nuclei at 24 h, Library stock concentration: 278 uM",-0.218%
same,"p53-positive nuclei, normalised","[2]; measured here: p53 positive nuclei at 24 h, Library stock concentration: 1.67 mM",-0.0911%
same,"p53-positive nuclei, normalised",[2]; [6],-0.218%
O=C(O)C=Cc1ccc(Cn2ccnc2)cc1,"nuclei count, normalised",[1]; [14],111%
same,"nuclei count, normalised",[1]; [15],104%
same,"nuclei count, normalised",[1]; [16],103%
same,"nuclei count, normalised",[1]; [10],103% and 107%
same,"nuclei count, normalised",[1]; [3],108%
same,"nuclei count, normalised",[1]; [17],108%
same,"nuclei count, normalised",[1]; [18],104%
same,"nuclei count, normalised",[1]; [19],103%
same,"nuclei count, normalised",[1]; [11],110% and 99.3%
same,"nuclei count, normalised",[1]; [4],103%
same,"p53-positive nuclei, normalised",[2]; [20],0.0181% (inactive)
same,"p53-positive nuclei, normalised",[2]; [21],0.0683% (inactive)
same,"p53-positive nuclei, normalised",[2]; [22],0.0233% (inactive)
same,"p53-positive nuclei, normalised",[2]; [12],-0.0503% (inactive) and -0.0965% (inactive)
same,"p53-positive nuclei, normalised",[2]; [5],-0.178% (inactive)
same,"p53-positive nuclei, normalised",[2]; [23],0.0685%
same,"p53-positive nuclei, normalised",[2]; [24],0.0107%
same,"p53-positive nuclei, normalised",[2]; [25],0.0098%
same,"p53-positive nuclei, normalised",[2]; [13],-0.252% and -0.232%
same,"p53-positive nuclei, normalised",[2]; [6],-0.12%
